Experimental data: PubChem BioAssay (NCATS)
Values joined by “and” are separate entries in the source; they are usually repeats but may differ in a detail not shown here. Equal values may be shown once. Residues, ends and D or L forms follow the SMILES beside them. *: point of attachment. Cbz = O=C(OCc1ccccc1)*

Assay: qHTS drug screen for cell cycle checkpoint inhibitors in PARPi-resistant BRCA-mutant ovarian cancer cell lines. (AID 1963452)
Conditions: PEO1/OlaR viability, CellTiter-Glo luminescence, 96 h; measured here: PEO1 parental Z-AUC; stronger effect = lower value
Outline: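 PEO1, PEO4 and PEO1/OlaR ovarian cancer cells, 600 per well, exposed 96 h at 37C to a dilution series. Viability read by CellTiter-Glo luminescence, normalized to DMSO and empty wells; activity summarized as Z-AUC.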
Work on Cc1cc(C(=O)NOCCO)c(Nc2ccc(I)cc2F)n(C)c1=O yielded a Z-AUC of -1.14.
NC1=N[C@H]2[C@H](CS[C@H]2CCCCC(=O)O)N1 showed a Z-AUC of 0.0828.
With C=CC(=O)N1CCc2ccc(-n3c(=O)ccc4cnc5ccc(-c6cnn(C)c6)cc5c43)cc21 the Z-AUC was -0.285.
With CCOC(=O)C1=C(C)NC(=S)NC1c1cccc(O)c1 (centres undefined) the Z-AUC was 0.343.
In the case of CCCCCCCCc1ccc(CCC(N)(CO)CO)cc1, the Z-AUC is reported as -0.111.
With CC(C)Oc1ccc(C(=O)N[C@H](CNC(=O)CN(C)C)Cc2ccc(-c3cn4cccc([C@H](C)O)c4n3)cc2)cc1Cl the Z-AUC was -0.733.
For COc1cc(C(C)C)c(Oc2cnc(NC(CO)CO)nc2N)cc1I, the Z-AUC was 1.44.

Same assay, conditions: PEO1/OlaR viability, CellTiter-Glo luminescence, 96 h; measured here: PEO4 Z-AUC; stronger effect = lower value
CC(C)n1cnc2c(NCCc3ccc(O)cc3)nc(-c3csc4ccccc34)nc21 showed a Z-AUC of 0.466.
CCc1c(O)cc(O)c(C(=O)c2ccc(OCCN3CCOCC3)c(OC)c2)c1CC(=O)N(CCOC)CCOC showed a Z-AUC of 0.145.
For Cn1cc(-c2cnn3c(N)c(Br)c([C@H]4CCCNC4)nc23)cn1, the Z-AUC was 0.266 and -1.31.
In the case of Cn1cnc(=N)c2[nH]cnc21, the Z-AUC is reported as 0.897.
In the case of CC(C)C[C@@H](C=O)NC(=O)[C@H](CC(C)C)NC(=O)[C@H](CC(C)C)NC(=O)OCc1ccccc1 (Cbz-Leu-Leu-Leu-aldehyde), the Z-AUC is reported as -0.457.
Compound c1ccc2c(Oc3nc(Nc4ccc(N5CCOCC5)cc4)c4ncn(C5CCCCC5)c4n3)cccc2c1 has a Z-AUC of 1.58.
Work on CN(C)c1ccc(C(=O)NCCCCCCC(=O)NO)cc1 yielded a Z-AUC of -0.674.
CN(C)CCN1C(=O)c2cccc3cc(N)cc(c23)C1=O showed a Z-AUC of -0.88.
O=[N+]([O-])c1cn2c(n1)OC[C@@H](OCc1ccc(OC(F)(F)F)cc1)C2 gave a Z-AUC of 0.849.
For CN(C)CC(=O)N1CCC(c2ccc(NC(=O)c3ncc(C#N)[nH]3)c(C3=CCCCC3)c2)CC1, the Z-AUC was -0.584.
Work on COc1cc(C[C@@H](CO)[C@H](CO)Cc2ccc(O)c(OC)c2)ccc1O yielded a Z-AUC of 0.516.
In the case of c1cc(CN2CCCNCCNCCCNCC2)ccc1CN1CCCNCCNCCCNCC1, the Z-AUC is reported as 1.11.
In the case of Cn1cnc2c(F)c(Nc3ccc(Br)cc3F)c(C(=O)NOCCO)cc21, the Z-AUC is reported as -0.428.
For O=C(CCCCCCC(=O)Nc1cccnc1)NO, the Z-AUC was 0.136.
In the case of CC(N[C@H]1CCCC[C@H]1NC(=O)c1ccc(Cl)cc1)c1cccc2ccccc12 (some centres undefined), the Z-AUC is reported as 0.472.
For COc1cccc2c1C(=O)c1c(O)c3c(c(O)c1C2=O)C[C@@](O)(C(=O)CO)C[C@@H]3O[C@H]1C[C@H](N)[C@H](OC2CCCCO2)[C@H](C)O1 (some centres undefined), the Z-AUC was 0.0749 and -1.06.
c1ccc(CNc2nc(NCc3ccccc3)c3ccccc3n2)cc1 gave a Z-AUC of -0.739.
CCOc1cc2c(c(F)c1OCC)C(=N)N(CC(=O)c1cc(N3CCOCC3)c(OC)c(C(C)(C)C)c1)C2 gave a Z-AUC of 0.119.
For CCCc1nc(C(C)(C)O)c(C(=O)O)n1Cc1ccc(-c2ccccc2-c2nn[nH]n2)cc1, the Z-AUC was 1.03.
With CCOC(=O)[C@@H](N)Cc1ccc(-c2cc(O[C@H](c3ccc(Cl)cc3-n3ccc(C)n3)C(F)(F)F)nc(N)n2)cc1 the Z-AUC was -0.32.
Compound COC(=O)C1C2CC3c4[nH]c5cc(OC)ccc5c4CCN3CC2CC(OC(=O)c2cc(OC)c(OC)c(OC)c2)C1OC (centres undefined) has a Z-AUC of 0.416.
With N#Cc1cc(NC(=O)Nc2nnc(-c3ccncc3)s2)ccc1-c1cn[nH]c1 the Z-AUC was 0.15.
Compound CC(C)NC[C@@H](C(=O)N1CCN(c2ncnc3c2[C@H](C)C[C@H]3O)CC1)c1ccc(Cl)cc1 has a Z-AUC of 1.13.
In the case of FC(F)c1nc2ccccc2n1-c1nc(N2CCOCC2)nc(N2CCOCC2)n1, the Z-AUC is reported as -0.858.
Work on O=c1c(O)c(-c2ccc(O)c(O)c2)oc2cc(O)ccc12 yielded a Z-AUC of 0.0271.
COc1cccc2c1C(=O)c1c(O)c3c(c(O)c1C2=O)C[C@@](O)(C(=O)CO)C[C@@H]3O[C@H]1C[C@H](N)[C@@H](O)[C@H](C)O1 showed a Z-AUC of -1.69.
With C[C@H]1[C@@H](OC(=O)CCC(=O)O)O[C@@H]2O[C@@]3(C)CC[C@@H]4[C@H](C)CC[C@@H]1[C@@]24OO3 the Z-AUC was -0.572.
c1coc(CNc2ncnc3nc[nH]c23)c1 showed a Z-AUC of 1.1.
Work on COc1cc(C)c(Sc2cnc(NC(=O)c3ccc(CNC(C)C(C)(C)C)cc3)s2)cc1C(=O)N1CCN(C(C)=O)CC1 (centres undefined) yielded a Z-AUC of -0.809.
Compound C=Cc1c(C)c2cc3nc(cc4[nH]c(cc5nc(cc1[nH]2)C(C)=C5CCC(=O)O)c(CCC(=O)OC)c4C)[C@@]1(C)C3=CC=C(C(=O)OC)[C@H]1C(=O)OC has a Z-AUC of 1.36.
CCOC(=O)C=C[C@H](C[C@@H]1CCNC1=O)NC(=O)[C@@H](CC(=O)[C@@H](NC(=O)c1cc(C)on1)C(C)C)Cc1ccc(F)cc1 gave a Z-AUC of 0.164.
Cc1cc(C(=O)NOCCO)c(Nc2ccc(I)cc2F)n(C)c1=O showed a Z-AUC of -0.82.
